# From PubChem BioAssay (NCATS)
# Inconclusive results are not listed. Where a call stands in place of a potency, no number is given. Values without a mark were called inactive. Calls of active or inactive are those of the source. Calls come from the whole dose curve; as a rule, active = well fitted curve in the direction sought with a large enough effect; inconclusive = small, poorly fitted or top-dose-only effect, or another doubt; inactive = no such curve, though single readings can be large; an effect the other way counts as inactive or inconclusive.
# Columns and labels:
# [1] = qHTS of pediatric cancer cell lines to identify multiple opportunities for drug repurposing: Primary screen for SK-N-MC cells (AID 1347093)
# Outline: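 Metabolically active cells were quantified by ATP-dependent luminescence (CellTiter-Glo, 15 min at room temperature) following 48 h treatment. Cells had been plated at 500-1,000 per well and settled for 5 h beforehand.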
# [2] = qHTS of pediatric cancer cell lines to identify multiple opportunities for drug repurposing: Primary screen for BT-37 cells (AID 1347094)
# Outline: (§1)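 Following a 5-hour attachment period, cells at 500-1,000/well received compounds and were cultured for 48 hours. CellTiter-Glo was added and luminescence read to estimate viable, metabolically active cells.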
# [3] = qHTS of pediatric cancer cell lines to identify multiple opportunities for drug repurposing: Primary screen for U-2 OS cells (AID 1347096); note: nearly all actives have a fitted effect of over 50% in size
# Outline: (§2)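 Cells (500-1,000/well) rested 5 h, then received compounds for 48 h; metabolically active cells were measured by CellTiter-Glo luminescence. Final concentrations spanned up to 46 µM (MIPE, 11-point) or 0.59 nM-46 µM (NPC, 8-point) in primary screens, 11-point in follow-ups.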
# [4] = qHTS of pediatric cancer cell lines to identify multiple opportunities for drug repurposing: Primary screen for SK-N-SH cells (AID 1347098); note: nearly all actives have a fitted effect of over 65% in size
# Outline: as §2
# [5] = qHTS of pediatric cancer cell lines to identify multiple opportunities for drug repurposing: Primary screen for BT-12 cells (AID 1347101); note: nearly all actives have a fitted effect of over 25% in size
# Outline: as §2
# [6] = qHTS of pediatric cancer cell lines to identify multiple opportunities for drug repurposing: Primary screen for Rh18 cells (AID 1347102); note: nearly all actives have a fitted effect of over 65% in size
# Outline: as §2
# [7] = qHTS of pediatric cancer cell lines to identify multiple opportunities for drug repurposing: Primary screen for OHS-50 cells (AID 1347103); note: nearly all actives have a fitted effect of over 40% in size
# Outline: as §2
# [8] = qHTS of pediatric cancer cell lines to identify multiple opportunities for drug repurposing: Primary screen for MG 63 (6-TG R) cells (AID 1347105); note: nearly all actives have a fitted effect of over 50% in size
# Outline: as §1
# [9] = qHTS of pediatric cancer cell lines to identify multiple opportunities for drug repurposing: Primary screen for control Hh wild type fibroblast cells (AID 1347106); note: nearly all actives have a fitted effect of over 55% in size
# Outline: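 Viability after 48 h compound treatment at 37C, 500-1,000 cells/well, read as ATP luminescence with CellTiter-Glo. Primary screens used 11-point (MIPE, 0.78 nM-46 µM) or 8-point (NPC, 0.59 nM-46 µM) final concentrations; follow-up screens used 11-point dilutions.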
# [10] = qHTS of pediatric cancer cell lines to identify multiple opportunities for drug repurposing: Primary screen for Rh30 cells (AID 1347107); note: nearly all actives have a fitted effect of over 75% in size
# Outline: as §2
# [11] = qHTS of pediatric cancer cell lines to identify multiple opportunities for drug repurposing: Primary screen for Rh41 cells (AID 1347108); note: nearly all actives have a fitted effect of over 70% in size
# Outline: as §1
# [12] = qHTS of pediatric cancer cell lines to identify multiple opportunities for drug repurposing: Confirmatory screen for NB1643 cells (AID 1347109); note: nearly all actives have a fitted effect of over 45% in size
# Outline: as §2
# [13] = qHTS of pediatric cancer cell lines to identify multiple opportunities for drug repurposing: Confirmatory screen for A673 cells (AID 1347110);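 note: cells exposed to compound for 48 h before the viability read; nearly all actives have a fitted effect of over 65% in size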
# Outline: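 A673 cells at 500-1,000 cells/well were dosed 5 h after plating, in dilution series up to 46 uM final; primary runs used 8 or 11 points and confirmatory runs used 11 points. Viability was read by CellTiter-Glo luminescence after 48 h, against DMSO and 2.3 uM bortezomib controls.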
# [14] = qHTS of pediatric cancer cell lines to identify multiple opportunities for drug repurposing: Primary screen for A673 cells (AID 1347092); note: nearly all actives have a fitted effect of over 45% in size
# Outline: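 A673 cells (500-1,000 cells/well) were treated 48 hours at 37 degrees C with compounds at 11-point (0.78 nM to 46 µM) or 8-point (0.59 nM to 46 µM) dilutions. Viability read by CellTiter-Glo luminescence; concentration-response curves fitted.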
# [15] = qHTS of pediatric cancer cell lines to identify multiple opportunities for drug repurposing: Primary screen for NB-EBc1 cells (AID 1347095)
# Outline: as §1
# [16] = qHTS of pediatric cancer cell lines to identify multiple opportunities for drug repurposing: Primary screen for NB1643 cells (AID 1347099); note: nearly all actives have a fitted effect of over 50% in size
# Outline: as §1
# [17] = qHTS of pediatric cancer cell lines to identify multiple opportunities for drug repurposing: Primary screen for LAN-5 cells (AID 1347100)
# Outline: as §2
# [18] = qHTS of pediatric cancer cell lines to identify multiple opportunities for drug repurposing: Primary screen for RD cells (AID 1347104); note: nearly all actives have a fitted effect of over 55% in size
# Outline: as §1
# [19] = qHTS of pediatric cancer cell lines to identify multiple opportunities for drug repurposing: Primary screen for Saos-2 cells (AID 1347097); note: nearly all actives have a fitted effect of over 40% in size
# Outline: as §1
# Potency is the fitted concentration of half-maximal effect.
Compound,Potency [1],Potency [2],Potency [3],Potency [4],Potency [5],Potency [6],Potency [7],Potency [8],Potency [9],Potency [10],Potency [11],Potency [12],Potency [13],Potency [14],Potency [15],Potency [16],Potency [17],Potency [18],Potency [19]
CC1(C)O[C@@H]2C[C@H]3[C@@H]4CCC5=CC(=O)C=C[C@]5(C)[C@@H]4[C@@H](O)C[C@]3(C)[C@]2(C(=O)CO)O1,29.6 µM (active),inactive,inactive,inactive,inactive,inactive,inactive,inactive,inactive,inactive,inactive,inactive,inactive,–,–,–,–,–,–
CS[C@H]1SC[C@@H]2C(=O)N(C)[C@H](C(C)C)C(=O)OC[C@H](NC(=O)c3cnc4ccccc4n3)C(=O)N[C@H](C)C(=O)N(C)[C@@H]1C(=O)N(C)[C@H](C(C)C)C(=O)OC[C@H](NC(=O)c1cnc3ccccc3n1)C(=O)N[C@H](C)C(=O)N2C,0.0013 µM (active),1.7 nM (active),0.0093 µM (active),0.0048 µM (active),0.0054 µM (active),–,0.0122 µM (active),0.0187 µM (active),–,inactive,–,inactive,0.0059 µM (active),0.0023 µM (active),inactive,inactive,inactive,0.003 µM (active),–
Cc1cncc2cccc(S(=O)(=O)N3CCCN(C(=O)CN)C[C@@H]3C)c12,–,inactive,inactive,–,–,inactive,inactive,–,inactive,–,–,–,–,14.8 µM (active),–,inactive,1.48 µM (active),inactive,2.35 µM (active)
CCCCCCCN(CC)CCCC(O)c1ccc(NS(C)(=O)=O)cc1 (centres undefined),inactive,inactive,inactive,inactive,inactive,–,–,inactive,inactive,inactive,–,–,–,–,–,inactive,–,inactive,–
O=C(O)c1ccc(Nc2ncc3c(n2)-c2ccc(Cl)cc2C(c2c(F)cccc2F)=NC3)cc1,0.662 µM (active),–,–,–,inactive,–,–,23.5 µM (active),inactive,18.7 µM (active),–,–,10.4 µM (active),4.69 µM (active),–,–,0.0296 µM (active),29.6 µM (active),–
O=c1[nH]c(=O)n([C@H]2C[C@@H](O)[C@@H](CO)O2)cc1F,16.6 µM (active),685 nM (active),18.7 µM (active),inactive,6.11 µM (active),–,–,18.7 µM (active),–,2.35 µM (active),1.48 µM (active),–,–,1.87 µM (active),–,14.8 µM (active),1.32 µM (active),16.6 µM (active),5.9 µM (active)
O=C(c1ccc(F)cc1)N1CCC[C@H](c2nc(-c3ccc(F)cc3)no2)C1,inactive,inactive,–,13.6 µM (active),inactive,inactive,inactive,–,inactive,inactive,–,–,–,inactive,inactive,inactive,inactive,inactive,inactive
N=c1ccn2c(n1)O[C@H]1[C@@H](O)[C@@H](CO)O[C@H]12,11.8 µM (active),611 nM (active),inactive,–,–,inactive,2.73 µM (active),inactive,inactive,–,–,–,–,0.372 µM (active),11.8 µM (active),9.35 µM (active),3.32 µM (active),–,–
COc1cc(C[C@@H](CO)[C@H](CO)Cc2ccc(O)c(OC)c2)ccc1O,0.209 µM (active),3850 nM (active),–,1.71 µM (active),–,4.18 µM (active),9.68 µM (active),0.935 µM (active),418 nM (active),0.469 µM (active),0.935 µM (active),–,–,0.187 µM (active),–,0.59 µM (active),2.35 µM (active),0.526 µM (active),5.9 µM (active)
C[C@@H]1[C@H](C)CC[C@]2(C(=O)O)CC[C@]3(C)C(=CC[C@@H]4[C@@]5(C)C[C@@H](O)[C@H](O)[C@@](C)(CO)[C@H]5CC[C@]43C)[C@@H]12,inactive,inactive,–,inactive,inactive,–,–,inactive,inactive,inactive,inactive,–,–,inactive,inactive,inactive,inactive,inactive,–
O=C(NCc1ccccc1)[C@H](Cc1ccccc1)NC(=O)[C@@H]1O[C@@H]1C(=O)NCCc1ccc(O)cc1,23.5 µM (active),–,inactive,21.5 µM (active),inactive,–,–,inactive,inactive,inactive,inactive,–,10.4 µM (active),1.18 µM (active),inactive,–,–,–,23.5 µM (active)
CCCCCN=C(N)NN=Cc1c[nH]c2ccc(OC)cc12,3.72 µM (active),–,–,inactive,–,–,9.68 µM (active),–,inactive,inactive,–,–,–,–,–,–,–,–,–
Cc1onc(-c2ccccc2)c1C(=O)N[C@@H]1C(=O)N2[C@@H](C(=O)O)C(C)(C)S[C@@H]12,inactive,inactive,inactive,inactive,inactive,inactive,inactive,inactive,inactive,inactive,–,–,–,–,inactive,–,inactive,–,inactive
CC(N[C@H]1CCCC[C@H]1NC(=O)c1ccc(Cl)cc1)c1cccc2ccccc12 (some centres undefined),0.0209 µM (active),1530 nM (active),inactive,4.82 µM (active),1.37 µM (active),–,6.11 µM (active),–,inactive,inactive,–,20.8 µM (active),16.5 µM (active),–,–,–,2.96 µM (active),2.64 µM (active),–
